# According to PubChem BioAssay (NCATS):
# Activity calls are given as the source filed them. The call rests on the fitted dose curve.
# Assay: qHTS drug screen for cell cycle checkpoint inhibitors in PARPi-resistant BRCA-mutant ovarian cancer cell lines. (AID 1963452)
# Conditions: PEO1/OlaR viability, CellTiter-Glo luminescence, 96 h; for Z-AUC: stronger effect = lower value
# Excerpt: Women's Malignancies Branch, Center for Cancer Research (CCR),
# National Cancer Institute (NCI), National Institutes of Health (NIH), Bethesda, MD
# Poly (ADP-ribose) polymerase inhibitors (PARPis) have changed the treatment paradigm in breast cancer gene (BRCA) - mutant high-grade serous ovarian carcinoma (HGSC). However, most patients eventually develop resistance to PARPis, highlighting an unmet need for improved therapeutic strategies. Using high-throughput drug screens, we identified ataxia telangiectasia and rad3-related protein/checkpoint kinase 1 (CHK1) pathway inhibitors as cytotoxic and further validated the activity of the CHK1 inhibitor (CHK1i) prexasertib in PARPi-sensitive and -resistant BRCA-mutant HGSC cells and xenograft mouse models. CHK1i monotherapy induced DNA damage, apoptosis, and tumor size reduction. We then conducted a phase 2 study (NCT02203513) of prexasertib in patients with BRCA-mutant HGSC. The treatment was well tolerated but yielded an objective response rate of 6% (1 of 17; one partial response) in patients with previous PARPi treatment. […] BRCA reversion mutation in previously PARPi-treated BRCA-mutant patients was not associated with resistance to CHK1i.
# Among others, 1082 oncology drugs, both approved and investigational, were prioritized based on their status in clinical trial development. […] Drugs with average Z-AUC values less than -1.0 in all three cell lines were classified as "hits" resulting in 151 oncology drug hits. The screen also confirmed cross-resistance between olaparib and other PARPis (rucaparib, niraparib, and talazoparib) in PARPi-resistant PEO1/OlaR and PEO4.
# [1] G. L. Lin, K. M. Wilson, M. Ceribelli, B. Z. Stanton, P. J. Woo, S. Kreimer, E. Y. Qin, X. Zhang, J. Lennon, S. Nagaraja, P. J. Morris, M. Quezada, S. M. Gillespie, D. Y. Duveau, A. M. Michalowski, P. Shinn, R. Guha, M. Ferrer, C. Klumpp-Thomas, S. Michael, C. McKnight, P. Minhas, Z. Itkin, E. H. Raabe, L. Chen, R. Ghanem, A. C. Geraghty, L. Ni, K. I. Andreasson, N. A. Vitanza, K. E.Warren, C. J. Thomas, M. Monje, Therapeutic strategies for diffuse midline glioma from high-throughput combination drug screening. Sci. Transl. Med. 11, (2019).
# [2] T. M. Yamamoto, A. McMellen, Z. L. Watson, J. Aguilera, R. Ferguson, E. Nurmemmedov, T. Thakar, G. L. Moldovan, H. Kim, D. M. Cittelly, A. M. Joglar, E. P. Brennecke, H. Wilson, K. Behbakht, M. J. Sikora, B. G. Bitler, Activation of Wnt signaling promotes olaparib resistant ovarian cancer. Mol. Carcinog. 58, 1770 - 1782 (2019).
# PROTOCOL TABLE (as described by Inglese J, Shamu CE and Guy RK. 2007)
# SEQUENCE No. (e.g., 1, 2, 3, etc.); […] (e.g., Cells, Incubation, Reagent, etc.); VALUE; DESCRIPTION.
# 1; Compounds; 20nL; 1536-well white tissue culture-treated plates.
# 2; Cells; 5 uL; PEO1, PEO4, and PEO1/OlaR cells at 600 cells per well.
# 3; Incubation; 96 hr; 37C, 95% humidity, 5% CO2.
# 4; Reagent; 3 uL; CellTiter-Glo (Promega).
# 5; Incubation; 15 min; room temperature.
# 6; Detection; Luminescence, PHERAstar (BMG Labtech) plate reader.
# NOTES (numbers refer to Sequence numbers above)
# 1. MIPE 5.0 compounds were acoustically dispensed by Echo Acoustic Liquid Handler (Beckman Coulter Life Sciences). Each compound was plated at an 11-point concentration range with 1:3 dilution. Bortezomib, a proteasome inhibitor (final concentration, 20 uM), was used as a positive.
# 2. PEO1, PEO4, and PEO1/OlaR were trypsinized and dispensed in 5 uLof growth medium using a Multidrop Combi dispenser at a density of 600 cells per well to allow compounds to be present during the exponential growth phase.
# 3. Plates were incubated for 96 hours at standard incubator conditions and covered by a stainless steel gasketed lid to prevent evaporation.
# 4. Three microliters of CellTiter-Glo (Promega) were added to each well.
# 5. Plates were incubated at room temperature for 15 min with a stainless-steel lid in place.
# 6. Luminescence readings were taken using PHERAstar (BMG Labtech). […]
# [1] = measured here: PEO1 parental Z-AUC
# Potency means the concentration at half of the fitted maximal effect.
Compound,Potency,Z-AUC [1],Z-AUC (measured here: PEO4 Z-AUC),Z-AUC
Cc1nc2c(-c3cnc(N)nc3)nc(N3CCOCC3)nc2n1C(C)C,436 nM (active),-1.56,-1.63,
CCCCC(=O)OCC(=O)[C@]1(O)Cc2c(O)c3c(c(O)c2[C@@H](O[C@H]2C[C@H](NC(=O)C(F)(F)F)[C@H](O)[C@H](C)O2)C1)C(=O)c1c(OC)cccc1C3=O,549 nM (active),-2.19,-1.93,
O=C(O)C[C@H](O)C[C@H](O)/C=C/c1c(C2CC2)nc2ccccc2c1-c1ccc(F)cc1,,-0.553,-1.48,-0.947 (inactive)
O=C(C1CC1)N1CC[C@@H](Cc2n[nH]c(=O)n2-c2ccc(-c3ccc4occc4c3)cc2)C1,,0.792,0.425,1.31 (inactive)
CCN(c1cc(C#CCN2CCOCC2)cc(C(=O)NCc2c(C)cc(C)[nH]c2=O)c1C)C1CCC(N(C)CCOC)CC1 (configuration not stated),,1.88,1.36,0.159 (inactive)
CNc1nc(Nc2cnn([C@H]3CCN(C4COC4)C[C@@H]3F)c2Cl)ncc1C(F)(F)F,,-0.0727,0.0395,-0.479 (inactive)
CC1(C)O[C@@H]2C[C@H]3[C@@H]4CCC5=CC(=O)C=C[C@]5(C)[C@H]4[C@@H](O)C[C@]3(C)[C@]2(C(=O)CO)O1,,1.46,0.804,0.315 (inactive)
CCOC(=O)[C@H]1O[C@@H]1C(=O)N[C@@H](CC(C)C)C(=O)NCCC(C)C,,0.731,0.891,-0.23 (inactive)
CN1C(=O)N[C@@H](Cc2c[nH]c3c(Cl)cccc23)C1=O,,-0.75,-0.721,-0.9 (inactive)
NS(=O)(=O)NCCNc1nonc1C(=Nc1ccc(F)c(Br)c1)NO,,0.698,1.08,1.03 (inactive)
C[C@H]1CN(C[C@H](Cc2ccccc2)C(=O)NCC(=O)O)CC[C@@]1(C)c1cccc(O)c1,,-0.254,-0.529,-0.66 (inactive)
CCCOc1ccn2c(C(C)=O)cc(-c3ccccc3S(C)(=O)=O)c2c1,,1.76,1.78,2.02 (inactive)
C[C@H](CCC(=O)O)[C@H]1CC[C@H]2[C@@H]3[C@H](O)C[C@@H]4C[C@H](O)CC[C@]4(C)[C@H]3CC[C@]12C,,0.809,0.917,1.79 (inactive)
Cc1cc(C)cc(NC(=O)Cc2ccc(OC(C)(C)C(=O)O)cc2)c1,,-0.359,-0.00799,-0.433 (inactive)
